Source: PubChem BioAssay

Assays:
[1] = test system: Human papillomavirus type 1a protein E7 (residues 44-93); assay: small molecules binding HPV E7 44-93 – biochemical, small-molecule microarray, residues 44-93, 635 nm fluorescence, primary screen (AID 1108); settings: fluorescence 635 nm, higher = more signal;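 note: E7 fragment applied at 1 µg/mL in TBST for 1 h at 4 C; score combines spot fluorescence with its signal to noise ratio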
[2] = hepatitis C replication reporter changes, two-sided – Huh7 cells, luciferase reporter, HCV replication inhibitor project, primary screen (AID 1109); settings: Huh7 HCV replicon luciferase reporter, 48 h; higher = more signal;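 note: huh7 hepatoma cells harbouring a luciferase neomycin HCV replicon reporter; luciferase luminescence as measure of HCV replicon replication; test concentration not given here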
[3] = target: Left-right determination factor 2 (Homo sapiens) (UniProt O00292); assay: small molecules binding LEFTY2 protein – biochemical, small-molecule microarray, 635 nm fluorescence scan, primary screen (AID 1110); settings: higher = more signal
[4] = target: Calmodulin-1 (Homo sapiens) (UniProt P0DP23); assay: small molecules binding calmodulin-1 with EGTA – biochemical, small-molecule microarray, Cy5-labelled CALM1, profiling panel (AID 1111); settings: Cy5-CALM1 binding fluorescence, higher = more signal;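 note: labelled calmodulin applied in Tris saline Tween buffer holding calcium plus EGTA and DTT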
[5] = target: Calmodulin-1 (Homo sapiens) (UniProt P0DP23); assay: small molecules binding Ca-loaded calmodulin-1 – biochemical, small-molecule microarray, Cy5-labelled CALM1, plus calcium, artefact control for SMM control-protein annotation, profiling panel (AID 1112); settings: Cy5-CALM1 binding fluorescence, higher = more signal;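 note: score merges spot fluorescence with signal to noise from triplicate slides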
[6] = probe aWnt5a binding to arrayed compounds – biochemical, biotinylated probe, 635/667 nm fluorescence, primary screen (AID 1113); settings: small-molecule microarray, higher = more signal;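 note: score merges 667 nm fluorescence intensity with signal-to-noise per printed feature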
[7] = probe aShh binding to arrayed compounds – biochemical, biotinylated probe, 635/667 nm fluorescence, primary screen (AID 1114); settings: small-molecule microarray, higher = more signal;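 note: probe is biotin-labelled aShh protein from a stem cell growth factor screen; measures binding of labelled protein to compounds printed on the slide; score merges feature fluorescence at 667 nm with signal-to-noise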
[8] = probe aNog binding to arrayed compounds – biochemical, biotinylated probe, 635/667 nm fluorescence, primary screen (AID 1115); settings: small-molecule microarray, higher = more signal;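 note: probe is biotinylated aNog protein used at 0.15 µg/mL for 1 h at 4 C; z-score combines 667 nm fluorescence of each spot with its signal to noise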
[9] = target: Torsin-1A-interacting protein 1 (Homo sapiens) (UniProt Q5JTV8); assay: compound microarray binding of lysate hLAP1 – cell lysate, small-molecule microarray, COS7 lysate, 635/667 nm fluorescence, primary screen (AID 1116); settings: 635 nm fluorescence, higher = more signal
[10] = target: Alpha-bungarotoxin (Bungarus multicinctus) (UniProt P60615); assay: compounds binding labelled alpha-BTX control protein – biochemical, small-molecule microarray, Alexa647 label, 635/667 nm fluorescence, artefact control for SMM control protein annotation, profiling panel (AID 1117); settings: alpha-BTX-A647 binding fluorescence, higher = more signal
Alpha-bungarotoxin (Bungarus multicinctus), sequence (P60615 whole entry, looked up): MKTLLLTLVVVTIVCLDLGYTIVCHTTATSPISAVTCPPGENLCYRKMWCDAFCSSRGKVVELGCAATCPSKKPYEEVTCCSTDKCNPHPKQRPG

Left-right determination factor 2 (Homo sapiens), sequence (O00292 whole entry, looked up): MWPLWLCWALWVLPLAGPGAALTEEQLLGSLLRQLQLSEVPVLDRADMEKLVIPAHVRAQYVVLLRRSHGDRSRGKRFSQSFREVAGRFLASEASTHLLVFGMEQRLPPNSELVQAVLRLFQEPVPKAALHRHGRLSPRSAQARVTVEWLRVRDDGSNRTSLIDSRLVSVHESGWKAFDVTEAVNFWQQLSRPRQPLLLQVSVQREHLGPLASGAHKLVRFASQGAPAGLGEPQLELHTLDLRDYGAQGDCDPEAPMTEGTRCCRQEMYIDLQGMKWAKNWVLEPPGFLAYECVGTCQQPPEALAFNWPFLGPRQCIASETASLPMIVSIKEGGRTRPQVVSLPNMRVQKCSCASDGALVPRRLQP
Torsin-1A-interacting protein 1 (Homo sapiens), sequence (Q5JTV8 whole entry, looked up): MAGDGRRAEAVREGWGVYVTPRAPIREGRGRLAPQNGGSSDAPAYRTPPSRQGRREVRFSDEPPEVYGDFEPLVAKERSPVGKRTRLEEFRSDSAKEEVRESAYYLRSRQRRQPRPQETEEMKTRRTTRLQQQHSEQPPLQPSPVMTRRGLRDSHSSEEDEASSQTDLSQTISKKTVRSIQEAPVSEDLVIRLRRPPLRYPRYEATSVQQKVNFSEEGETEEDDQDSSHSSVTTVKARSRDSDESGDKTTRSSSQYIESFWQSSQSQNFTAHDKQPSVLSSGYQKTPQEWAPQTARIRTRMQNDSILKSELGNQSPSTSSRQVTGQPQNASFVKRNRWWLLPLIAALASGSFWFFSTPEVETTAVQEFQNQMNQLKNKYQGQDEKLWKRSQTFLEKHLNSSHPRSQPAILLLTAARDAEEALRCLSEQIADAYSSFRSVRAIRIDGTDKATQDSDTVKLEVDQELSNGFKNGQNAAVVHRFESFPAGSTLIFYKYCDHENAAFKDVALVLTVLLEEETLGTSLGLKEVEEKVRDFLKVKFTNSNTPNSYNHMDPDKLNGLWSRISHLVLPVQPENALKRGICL

| SMILES | composite z-score [1] | z-score [2] | composite z-score [3] | composite z-score [4] | composite z-score [5] | composite z-score [6] | composite z-score [7] | composite z-score [8] | composite z-score [9] | composite z-score [10] |
| --- | --- | --- | --- | --- | --- | --- | --- | --- | --- | --- |
| O=C(NCCN1CCOCC1)[C@@H]1c2ccccc2C(=O)N(Cc2ccc(OC(F)(F)F)cc2)[C@H]1c1ccc(CO)cc1 | 1.25 | -1.29 | -0.622 | 0.749 | 0.337 | -0.11 | 0.0756 | 0.99 | 1.19 | 0.0007 |
| COCCn1c(C(=O)N(C)C)cc2c1C[C@H]1CN(C(=O)c3ccccc3)[C@@](Cc3ccc(OC)cc3)(C(=O)OC)[C@@H]21 | 1.38 | -1.27 | 0.0756 | 0.572 | 0.25 | 0.0431 | 0.204 | 0.919 | 0.357 | 0.0924 |
| CC(C)N1C(=O)C[C@@](C(=O)NCCN2CCOCC2)(c2ccc([N+](=O)[O-])cc2)[C@H]1c1ccc(CO)cc1 | -0.0369 | 0.323 | -1.07 | -0.701 | -0.272 | -0.298 | -0.221 | -0.478 | 2.15 | -0.418 |
| COC(=O)C[C@H]1O[C@@]2(C[C@@H]1[Si](C)(C)C)C(=O)N(C)c1ccccc12 | 1.06 | -0.83 | 0.392 | -0.197 | -0.273 | -0.0643 | -0.362 | 0.273 | -0.116 | 0.586 |
| C=CCC(OC(C)=O)[C@@H]1[C@@H](N(Cc2cccc3ccccc23)C(=O)Cc2ccc(OC)cc2)c2cc(OCCCO)ccc2N1C(=O)Cc1ccc2ccccc2c1 (stereo not given in full) | 0.415 | 0.24 | -0.102 | 0.0895 | 0.316 | -0.216 | -0.138 | -0.308 | -0.0234 | 0.14 |
| O=C1C[C@@](C(=O)NCc2ccccc2)(c2ccc([N+](=O)[O-])cc2)[C@@H](c2ccc(CO)cc2)N1C1CCCCC1 | 0.653 | -1.24 | 0.399 | -0.175 | -0.386 | 0.0273 | 0.0697 | 0.786 | 1.46 | 1.72 |
| O=C(NC1CC1)[C@@H]1c2ccccc2C(=O)N(CC23CC4CC(CC(C4)C2)C3)[C@H]1c1ccc(CO)cc1 | 1.36 | -1.22 | 1.13 | 0.609 | -0.657 | -0.096 | -0.138 | -0.541 | 0.755 | 0.428 |
| CN(C)CCCNC(=O)[C@@]1(Cc2ccccc2I)c2ccccc2C(=O)N(C2CCCCC2)[C@H]1c1ccc(CO)cc1 | 0.664 | -3.49 | 0.0837 | 1.71 | 1.2 | -0.0057 | 1.26 | 0.0646 | 1.02 | 2.57 |
| C=CCC(OC(C)=O)[C@@H]1[C@@H](N(Cc2cccc3ccccc23)C(=O)c2ccc(-c3ccccc3)cc2)c2cc(OCCCO)ccc2N1C(=O)Cc1ccc2ccccc2c1 (stereo not given in full) | -0.515 | -0.105 | -0.181 | 0.858 | 0.912 | 0.0399 | 0.0278 | -0.0773 | 0.438 | 0.106 |
| O=C1N(CCS(=O)(=O)c2ccccc2)c2ccccc2C[C@]12N=C(c1ccc(OCCCO)cc1)O[C@@H]2c1ccccc1 | 1.42 | -1.74 | 0.845 | 2.28 | 0.565 | 0.0704 | -0.0146 | 0.217 | 1.93 | 1.91 |
| [N-]=[N+]=Nc1ccccc1[C@H]1OC(c2ccc(OCCCO)cc2)=N[C@@]1(Cc1ccccc1)C(=O)NCC(O)CO (stereo not given in full) | 1.38 | -1.29 | -1.04 | 1.04 | 1 | 0.119 | 0.257 | 0.0005 | 1.5 | 1.57 |
| CCCC=C(CCC)[C@@H](NC(=O)OCC(C)C)c1ccc(C(=O)OC)cc1 | 0.903 | -1.02 | 0.66 | 0.059 | -0.307 | -0.217 | -0.138 | -0.0496 | 0.0246 | -0.376 |
| CCC(CC)C(O)C1C=CC2C(=O)N(c3ccccc3)C(=O)C2N1Nc1ccccc1F (stereo not given) | 1.2 | -0.171 | -0.527 | 0.189 | 0.25 | 0.612 | -0.214 | 0.53 | 0.447 | 1.39 |
| O=C1OCCC=C[C@H]2OC34C=CCN(c5ccc6ccccc6c5)C(=O)[C@H]3N(CCO)C(=O)[C@@H]4C12 (stereo not given in full) | -0.988 | -0.07 | -0.277 | -0.237 | -0.419 | -0.219 | -0.383 | -0.453 | 0.468 | 0.0797 |
| C[N+](C)(C)CCCCNC(=O)[C@H]1C[C@H]2C(=O)N[C@@H](Cc3ccccc3)C(=O)N2[C@H]1c1cccc(OCCO)c1 | -0.365 | -0.741 | 1.34 | -1.14 | -1.7 | -0.0495 | 0.151 | -0.456 | 1.17 | -0.245 |
| O=C(NCC(O)CO)[C@@]1(CCS(=O)(=O)c2ccccc2)N=C(c2ccc(OCCCO)cc2)O[C@H]1c1ccccc1 (stereo not given in full) | 1.47 | 0.0294 | -1.15 | 1.51 | 1.14 | 0.0676 | 0.181 | 0.0574 | 2.55 | 3.32 |

| SMILES | composite z-score [1] | z-score [2] | composite z-score [3] | composite z-score [4] | composite z-score [5] | composite z-score [6] | composite z-score [7] | composite z-score [8] | composite z-score [9] | composite z-score [10] |
| --- | --- | --- | --- | --- | --- | --- | --- | --- | --- | --- |
| C#CCN1[C@@H](Cc2ccccc2)C(=O)O[C@H](Cc2ccccc2)[C@@H]1/C=C/C1CC1 | 0.805 | -2.28 | 0.137 | -0.63 | -0.717 | -0.118 | -0.0337 | -0.196 | 0.436 | 0.456 |
| COc1ccc(C(O)C2C=CC3C(=O)NC(=O)C3N2Nc2ccc(Cl)cc2Cl)c2ccccc12 (stereo not given) | 0.795 | -0.0178 | -0.65 | 2.02 | 1.08 | -0.181 | -0.116 | -1.02 | 0.693 | 1.17 |
| COC(=O)[C@]1(Cc2ccccc2)N=C(c2ccc(OCCCO)cc2)O[C@@H]1c1ccccc1CN=[N+]=[N-] | 1.37 | -3.37 | -0.383 | 0.63 | -0.293 | -0.0944 | 0.0796 | 0.537 | 1.11 | 1.01 |
| COC(=O)[C@H](Cc1ccccc1)N1CC2=CCCC=C[C@@H]2[C@H]1[C@H](O)Cc1ccccc1 | 0.216 | -1.74 | -0.149 | 1.09 | -0.749 | -0.0977 | 0.427 | 1.79 | 0.545 | 0.831 |
| COCC(=C=CC[C@H](O)c1ccccc1OCCO)C[C@H](O)COCc1ccccc1 | 1.2 | -1.51 | 0.0832 | 0.324 | -0.678 | -0.0685 | 0.275 | 0.589 | 1.36 | -0.346 |
| C=CCOC(=O)[C@H]1[C@@H]2C(=O)O[C@@H](c3ccccc3)[C@@H](c3ccccc3)N2[C@@H](c2ccc(OCCOC(=O)[C@H]3C[C@H]4C(=O)N[C@@H](CC(C)C)C(=O)N4[C@H]3c3ccc(O)cc3)cc2)[C@]12C(=O)Nc1ccccc12 | 1.42 | -1.75 | 1.44 | 0.538 | -0.273 | 0.0919 | -0.066 | -0.582 | 1.78 | 1.52 |
| O=C1O[C@@H](c2ccccc2)[C@@H](c2ccccc2)N2[C@@H](c3ccc(OCCO)cc3)[C@]3(C(=O)Nc4ccc(C#CC5(O)CCCCCC5)cc43)[C@@H](C(=O)O)[C@H]12 | 0.349 | -0.687 | 0.109 | 1.29 | 1.03 | -0.0495 | 0.0902 | -0.0047 | 0.835 | 0.987 |
| CC(=O)OCC1C2CC[C@H]3C(OCc4ccc(F)cc4C(F)(F)F)OC[C@]4(C)[C@H]3C2=C(CN4C(=O)OC(C)(C)C)[C@H](C)C1COC(C)=O (stereo not given in full) | 0.359 | -0.834 | -1.65 | 1.95 | 1.19 | 0.591 | 0.338 | 0.182 | -0.212 | 0.668 |
| Cc1ccc(S[C@]2(C(=O)NCCCN(C)C)CC(=O)N(C3Cc4ccccc4C3)[C@@H]2c2ccc(CO)cc2I)cc1 | 0.257 | -2.83 | -1.11 | 0.0811 | -0.358 | 0.0792 | 0.207 | -0.291 | 0.157 | 0.651 |
| COC(=O)[C@@]1(Cc2ccc(OC)cc2)[C@H]2c3cc(C(=O)N(C)C)[nH]c3C[C@H]2CN1C(=O)c1ccccc1 | -0.65 | -0.536 | -0.228 | -0.0912 | -0.242 | -0.176 | 0.128 | 0.516 | -0.223 | 0.0334 |
| CC=CC(O)C1C=CC2C(=O)NC(=O)C2N1Nc1ccc(Cl)cc1Cl (stereo not given) | 0.342 | -0.0813 | 0.483 | 0.498 | 0.0224 | -0.0194 | 0.199 | 0.353 | 0.685 | 0.64 |
| [N-]=[N+]=Nc1ccccc1C[C@]1(C(=O)N2CCOCC2)N=C(c2ccc(OCCCO)cc2)O[C@H]1c1ccccc1N=[N+]=[N-] | 1.29 | -2.23 | 1.22 | 1.5 | -0.388 | 0.145 | 0.275 | -0.626 | 1.9 | 1.84 |
| [N-]=[N+]=Nc1ccccc1C[C@@]1(C(=O)NCC(O)CO)N=C(c2ccc(OCCCO)cc2)O[C@@H]1c1ccccc1 (stereo not given in full) | 0.355 | -0.688 | -1.28 | 0.754 | 0.0985 | 0.0431 | 0.151 | 0.0308 | 1.48 | -0.422 |
| C=C(C)[C@@H]1CC=C(C(O)C2C=CC3C(=O)N(C)C(=O)C3N2Nc2ccc([N+](=O)[O-])cc2[N+](=O)[O-])CC1 (stereo not given in full) | 1.45 | -0.44 | 0.265 | 0.79 | 0.441 | 0.101 | 0.302 | 1.46 | 0.958 | 1.95 |
| C=CCNC(=O)[C@H]1[C@@H]2C(=O)O[C@@H](c3ccccc3)[C@@H](c3ccccc3)N2[C@@H](c2ccc(OCCO)cc2)[C@]12C(=O)Nc1ccccc12 | 1.39 | -1.4 | -0.514 | 1.85 | 0.345 | -0.0405 | -0.0505 | 0.666 | 1.87 | 1.4 |
| CC(C)NC(=O)[C@@]1(c2ccc([N+](=O)[O-])cc2)CC(=O)N(CC23CC4CC(CC(C4)C2)C3)[C@@H]1c1ccc(CO)cc1 | 0.939 | -2.7 | 1.03 | 1.03 | -0.0022 | 0.289 | 0.321 | 1.85 | 1.52 | 1.37 |
